Bioassay records (PubChem)
Compounds with a hit are over-represented: about 12% of the library has one in this group of screens.
Gal4-VP16 FLuc = Gal4-VP16 reporter inhibition counter-screen; Drosophila S2 Gal4-VP16 UAS-luciferase, luminescence, 20 h; hit rate 3.5% among 310,000; Potency, µM (doses to about 53.6 µM), for the others: at the highest dose activity, negative = inhibition, most hits filed as inhibitors;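 note: Gal4-VP16 expression switched on by copper sulfate through the metallothionein promoter; nearly all actives have a fitted effect of over 50% in size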
ALDH1A1 inh = inhibitors of human aldehyde dehydrogenase 1A1; hit rate 7.3% among 220,000; Purified ALDH1A1, NADH fluorescence, propionaldehyde substrate; Potency, µM (series often up to 75.3 µM), for inactives: at the highest dose activity, negative = inhibition, actives largely listed as inhibitors; active = well fitted inhibition curve with a large enough effect, not every such curve was filed as active; inconclusive = small, poorly fitted or top-dose-only effect, or another doubt; inactive = no such curve, though single readings can be large or run the other way;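 note: plate controls were no enzyme wells and a reference inhibitor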
Target sequence (P00352 whole entry, looked up): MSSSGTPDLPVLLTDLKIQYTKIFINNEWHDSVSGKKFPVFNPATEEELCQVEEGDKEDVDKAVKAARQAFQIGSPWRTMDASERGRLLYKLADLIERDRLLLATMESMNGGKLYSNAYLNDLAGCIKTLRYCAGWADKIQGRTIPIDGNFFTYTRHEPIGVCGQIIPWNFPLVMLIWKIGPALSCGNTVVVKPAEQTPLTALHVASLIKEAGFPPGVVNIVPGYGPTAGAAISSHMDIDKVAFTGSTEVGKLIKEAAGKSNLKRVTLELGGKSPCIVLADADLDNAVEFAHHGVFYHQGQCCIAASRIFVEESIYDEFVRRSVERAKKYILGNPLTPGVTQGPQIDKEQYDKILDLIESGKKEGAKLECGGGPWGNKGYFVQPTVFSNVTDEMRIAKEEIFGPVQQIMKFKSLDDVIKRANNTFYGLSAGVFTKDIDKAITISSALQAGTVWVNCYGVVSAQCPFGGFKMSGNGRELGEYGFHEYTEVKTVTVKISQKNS
PLK1 PBD inh = inhibitors of human PLK1 polo-box domain binding | Potency, µM, inactives show max response, negative = inhibition, usual class: inhibitors | Plk1 PBD binding of FITC phosphopeptide, fluorescence polarization | hit rate 2.8% among 360,000 | P53350; note: series mostly up to about 57 µM; nearly all actives have a fitted effect of over 65% in size
RORg inh = inhibitors of mouse ROR gamma transcriptional activity; P51450; Drosophila S2 Gal4-RORgamma UAS-luciferase reporter, 20 h; Potency, µM (highest dose often 53.6 µM), for inactives: at the top dose activity change, negative = inhibition, hits mostly inhibitors; hit rate 5.4% among 310,000; AID 2551; note: nearly all actives have a fitted effect of over 60% in size
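Schneider cells (Drosophila), stable Gal4 DBD–ROR gamma + UAS-luc; 1 hr cmpd preincubation; Cu2+ induction 700 uM final; 20 hr ambient; luminescence.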
Sfp inh = inhibitors of Bacillus subtilis Sfp phosphopantetheinyl transferase; Q9F4F7; Biochemical Sfp PPTase activity, qHTS; Potency, µM, for inactives: largest response in the series, negative = inhibition, hits mostly inhibitors; hit rate 3.5% among 310,000; AID 1490;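 note: the enzyme is Sfp with the accession as filed and its product quenches rhodamine fluorescence; 0% = enzyme reaction without inhibitor and -100% = no enzyme wells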
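With Hepes-Na pH 7.6 buffer containing 10 mM MgCl2, Sfp (15 nM) modified BHQ-2-YbbR (12.5 uM) using rhodamine-CoA (5 uM). Two reads 30 minutes apart at 525/598 nm yielded each well's rate.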
Numbers without * were called inactive; ? = inconclusive; . = no result shown; [ ] = remark or other dose. Unless noted, calls come from the whole dose curve; as a rule, active = well fitted curve in the direction sought with a large enough effect; inconclusive = small, poorly fitted or top-dose-only effect, or another doubt; inactive = no such curve, though single readings can be large; an effect the other way counts as inactive or inconclusive. Unless noted, % is set by controls: 0 for no effect and ±100 for the full control effect; potency is the fitted concentration of half-maximal effect.

SMILES	Gal4-VP16 FLuc	ALDH1A1 inh	PLK1 PBD inh	RORg inh	Sfp inh
Cc1nn(-c2ccccc2)c(N)c1Sc1cccc([N+](=O)[O-])c1	-13.8%	?	?	17.2%	-7.6%
c1ccc(CCNc2ncnc3sccc23)nc1	15.8µM*	5.6%	6.0%	?	11.5%
CC(=O)c1sc(=S)n(-c2ccc(Cl)cc2)c1C	-3.8%	-13.1%	16.8µM*	15.1%	14.6%
COc1cc(-c2nc(S(=O)(=O)c3ccc(Cl)cc3)c(N3CCOCC3)o2)cc(OC)c1OC	-0.4%	1µM*	-4.4%	9.5%	19.2%
Cc1ccc(C(=O)c2ccccc2C(=O)Nc2ccccc2)cc1	.	.	1.4%	.	.
Cc1cc(/C=N/NC(=O)C(O)(c2ccccc2)c2ccccc2)c(C)n1-c1ccccc1	?	-1.3%	-10.2%	11.2µM*	-9.1%
COc1ccc(C(=O)ON=C(C)c2nccs2)cc1	.	.	-11.5%	.	.
Cc1ccc(NC(=O)c2ccncc2)cc1S(=O)(=O)N(C)C	-0.8%	-0.8%	4.0%	?	15.2%
O=C(c1ccc2c(=O)n(Cc3ccc(Cl)cc3)c(=S)[nH]c2c1)N1CCCC1	?	.	-5.9%	5.01µM*	11.4%
Cc1ccc(-n2c(C)cc(/C=N/NC(=O)c3ccncc3)c2C)c(C)c1	-6.0%	12.6µM*	1.3%	18.8%	0.6%
CCOC(=O)c1sc(N2C(=O)C(O)=C(C(=O)c3ccco3)C2c2ccc([N+](=O)[O-])cc2)nc1C (configuration not stated)	.	.	29.9µM*	.	.
CC[C@H](CC[C@@H](C)C1CC[C@H]2[C@@H]3CC=C4C[C@@H](O)CC[C@]4(C)[C@H]3CC[C@]12C)C(C)C (some centres not stated)	0.1%	1.0%	.	28.8%	11.5%
O=C(COC(=O)c1ccccc1NC(=O)c1ccccc1)c1ccc([N+](=O)[O-])cc1	-5.7%[0.365 µM]	8.91µM*	-5.4%	28.0%	-11.9%
CN1C(=O)C(O)(CC(=O)c2ccc(F)cc2)c2cc(Br)ccc21 (configuration not stated)	-0.8%	15.8%	?	-6.7%	-6.6%
O=C(Nc1nc2c(s1)CCCC2)c1ccc2ncsc2c1	?	-3.4%	-13.4%	1.78µM*	25.1µM*
Cc1ccc2c(c1)c1c3n2CCN(C(=O)CCl)C3CCC1 (configuration not stated)	11.2µM*	.	-23.7%	2.51µM*	-9.5%
O=C(Nc1ccc(S(=O)(=O)Nc2cnc3ccccc3n2)cc1)c1ccc(Cl)c([N+](=O)[O-])c1	-15.2%	.	42.3µM*	21.5%	30.8%
CCSc1nnc(NC(=O)c2ccc3c(c2)OCO3)s1	?	?	-3.3%	-22.6%	19.7%
CC1(C)OC(=O)C(=NNc2ccc(O)cc2)C(=O)O1	-1.6%	-9.2%	-5.3%	-9.2%	14.3%
C[C@@H]1CN([C@@H](C)CO)C(=O)CCCn2nncc2CO[C@H]1CN(C)C(=O)c1ccc(N2CCN(C)CC2)cc1	.	.	-4.3%	.	.
CN(C)S(=O)(=O)c1ccc2nc(NC(=O)c3cccnc3)sc2c1	-10.7%	-4.4%	-5.8%	-32.9%	-22.4%
COc1cccc(CNC(=S)Nc2cc(C)ccc2C)c1	6.31µM*	?	-5.7%	3.16µM*	-1.3%
CCCc1ccc2ccc3ccccc3c2n1	.	.	0.7%	.	.
CC(OC(=O)Nc1cccc(Cl)c1)C(=O)OC1CCCCC1 (configuration not stated)	.	.	1.5%	.	.
CC(=O)c1ccc2c(c1)C1C=CCC1C(c1ccncc1)N2 (configuration not stated)	8.5%	20µM*	-16.1%	-20.8%	-27.6%
SMILES	Gal4-VP16 FLuc	ALDH1A1 inh	PLK1 PBD inh	RORg inh	Sfp inh
CC(=O)NC(Cc1ccc(F)cc1)C(=O)NC1CCN(C(=O)NCc2ccccc2)CC1 (configuration not stated)	-8.0%	.	2.9%	-0.5%	19.8%
CS(=O)(=O)Nc1cccc(-c2nc(NCc3cccs3)c3ccccc3n2)c1	-17.6%	-22.7%	.	?	?
Cc1ccc(C(=O)CN2CCC(NC(=O)C3CCCCC3)CC2)cc1	13.6%	14.1µM*	-20.0%	1.8%	-5.1%
O=[N+]([O-])c1ccccc1-c1cc(-c2cc(Cl)ccc2O)n[nH]1	?	-0.3%	-2.4%	15.8µM*	3.5%
CCCCNC(=S)N(C)/N=C/c1sc(N2CCCCC2)nc1-c1cccs1	-5.3%	-2.1%	.	11.2µM*	4.1%
O=C(Nc1ccc(NC(=O)C2CC2)nc1)c1ccccn1	7.08µM*	?	-13.7%	-43.6%	-27.4%
CCC(C)Sc1nc2ccccc2n1CC(=O)O (configuration not stated)	2.4%	-6.1%	-2.1%	12.6µM*	-1.3%
COc1ccc(NC(=O)C2CC2(Cl)Cl)cc1S(=O)(=O)N1CCCCC1 (configuration not stated)	.	.	3.3%	.	.
CCOC(=O)C1=C(C)C(c2ccccc2OC)NC(=O)N1 (configuration not stated)	-5.3%	-14.2%	?	1.8%	-6.9%
CC(C)C(=O)N1CCC1(C)C(=O)Nc1ccccc1OC(F)F (configuration not stated)	.	.	-4.3%	.	.
CCCS(=O)(=O)NC(=O)C1(C)CCN(C(=O)c2ccc(C#N)cc2)C1 (configuration not stated)	.	.	2.2%	.	.
Cc1cc(N(C)C)ccc1N=Nc1ccc2ncccc2c1	-11.5%	-11.1%	?	-41.2%	44.7µM*
CC(C)OC(=O)C(C(=O)OC(C)C)=C1SC=CS1	16.6%	.	.	6.9%[10 µM]	15.8%
CCCCCn1c(SCCN2CCOCC2)nc2c1c(=O)[nH]c(=O)n2C	-3.6%	-14.9%	29.9µM*	15.0%	50.1µM*
O=C(CN1c2cccc3cccc(c23)S1(=O)=O)N1CCN(c2ccccc2)CC1	.	.	-8.2%	.	.
Cc1ccc(O)c(C(=O)CC(=O)c2ccc(Cl)cc2)c1	5.01µM*	.	1.0%	3.55µM*	27.3%
CN(CC(=O)Nc1cccc(S(=O)(=O)N(C)c2ccccc2)c1)Cc1cccs1	.	.	-6.0%	.	.
COc1ccc2[nH]c(C)c(CCN3C(=O)C4CC=CCC4C3=O)c2c1 (configuration not stated)	9.1%	?	21.2µM*	-15.5%	0.1%
O=S1(=O)N[C@H]2CC[C@@H]3NS(=O)(=O)N[C@H]4CC[C@H](N1)N4S(=O)(=O)N23	.	6.8%[13.5 µM]	.	.	.
COc1cc2[nH]c(=O)c(C(=O)NCc3ccc(C)cc3)c(O)c2cc1OC	.	.	-1.8%	.	.
CC(C)[C@H]1COC(c2cccc([N+](=O)[O-])c2)=N1	-8.0%[96.6 µM]	-9.7%[120 µM]	.	18.5%[96.6 µM]	6.9%
Cc1cccc(Oc2ccccc2NC(=O)c2cnccn2)c1	10.4%	11.2µM*	-19.4%	-2.6%	11.0%
COc1ccc2[nH]c(=O)c(CNC3CCCCC3)cc2c1	2.0%	?	-6.1%	31.0%	7.3%
COc1ccc(CNC(=S)NCc2ccc(F)cc2)cc1	?	.	-14.3%	11.2µM*	?
CCCn1cnc2c(sc3nc4c(cc32)CSC(C)(C)C4)c1=O	7.1%	0.562µM*	-6.8%	30.1%	11.7%
